HT1080-NT tox – qHTS for induction of synthetic lethality in tumor cells producing 2HG: qHTS for the HT-1080-NT fibrosarcoma cell line | Potency, µM (doses to about 46.1 µM), without a hit: top-dose activity, negative = less viability, actives largely listed as cytotoxic | 360,000 tested, 1.6% active | HT-1080-NT fibrosarcoma viability, CellTiter-Glo ATP luminescence, 48 h;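 note: NT is the 2HG producing partner of a matched IDH1 knockdown line; potency is the fitted concentration of half-maximal effect; 0% = DMSO-treated cells and -100% = media-only wells without cells; nearly all actives have a fitted effect of over 55% in size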
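Read-out is CellTiter-Glo luminescence after 10 minutes at room temperature, following 48 hours' compound treatment of HT-1080-NT cells (750 cells/well, RPMI, 5% FBS, 37 degrees C).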
HT1080 IDH1KD tx – qHTS for induction of synthetic lethality in tumor cells producing 2HG: qHTS for the HT-1080-IDH1KD cell line; HT-1080 IDH1 knockdown viability, ATP luminescence, 48 h; Potency, µM (highest dose often 46.1 µM), for inactives: at the highest dose activity, negative = toxicity, hits mostly cytotoxic; 360,000 tested, 2% active;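 note: potency is the fitted concentration of half-maximal effect; 0% = DMSO wells and -100% = cell-free medium wells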
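Cytotoxicity counter-line: IDH1KD HT-1080, 48 h, CellTiter-Glo. Curves classed by r2, magnitude and activity.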
uPA generation – qHTS for Inhibitors of Cell Surface uPA Generation; cell surface uPA generation assay, qHTS; 330,000 tested, 0.31% active; Potency, µM (doses to about 38.3 µM), for inactives: top-dose activity change, negative = inhibition, hits mostly inhibitors; active = well fitted inhibition curve with a large enough effect; inconclusive = small, poorly fitted or top-dose-only effect; inactive = no such curve, though single readings can be large or run the other way; tested in mouse RAW 264.7 cells; note: potency is the fitted concentration of half-maximal effect; nearly all actives have a fitted effect of over 55% in size
IL-1B inflam inh – qHTS for Inhibitors of Inflammasome Signaling: IL-1-beta AlphaLISA Primary Screen; 360,000 tested, 4.7% active; AID 743279, 2014; THP-1 LPS/ATP IL-1B secretion, AlphaLISA, 16 h; stronger effect = lower value; activity change, % at 57.5 µM; in the data active = activity change below about -50%; inconclusive = mostly about -30% to -49%
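Secreted IL-1B measured by AlphaLISA bead assay after 16 h compound exposure of THP-1 cells; compounds (final up to 57.5 uM) added 1 h before LPS (250 ng/mL) and ATP (1.25 mM) stimulation; lower signal means less secretion.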
TDP1 cell noCPT – qHTS for Inhibitors of human tyrosyl-DNA phosphodiesterase 1 (TDP1): qHTS in cells in absence of CPT; 420,000 tested, 15% active; DT40 Tdp1-/- hTDP1 cells, no CPT, ATP luminescence, 48 h; Potency, µM (series often up to 46.2 µM), inactives show at the highest dose activity change, negative = growth inhibition, hits mostly inhibitors; note: potency is the fitted concentration of half-maximal effect; nearly all actives have a fitted effect of over 55% in size
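Cells were dispensed at 400 per well, compounds added by pin tool, plates incubated ≥48 hr at 37 °C, then CellTiter-Glo added for 30 min at room temperature before luminescence reading. Line: DT40 Tdp1-/- complemented with hTDP1; camptothecin omitted.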
DT40 TDP1 CPT – qHTS for Inhibitors of human tyrosyl-DNA phosphodiesterase 1 (TDP1): qHTS in cells in presence of CPT; chicken DT40 Tdp1-/-;hTDP1 cells + 20 nM CPT, ATP luminescence, 48 h; Potency, µM (series often up to 46.2 µM), for inactives: at the top dose activity change, negative = growth inhibition, hits mostly inhibitors; 420,000 tested, 12% active; AID 686979, 2013; note: potency is the fitted concentration of half-maximal effect; nearly all actives have a fitted effect of over 55% in size
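Chicken DT40 Tdp1-/- cells stably complemented with human TDP1 were seeded at 400 cells/well in medium containing 20 nM camptothecin, exposed to pin-transferred compounds, and grown at 37 °C for at least 48 hr. Viability was read as ATP luminescence.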
* marks the source's active call; other numbers are inactive results; ? = inconclusive; nt = no result shown; ! = repeats disagree; [ ] = remark or other dose. The list is not random: actives were taken first. Their share in the collection is about 19%. Unless noted, calls come from the whole dose curve; as a rule, active = well fitted curve in the direction sought with a large enough effect; inconclusive = small, poorly fitted or top-dose-only effect, or another doubt; inactive = no such curve, though single readings can be large; an effect the other way counts as inactive or inconclusive. Unless noted, % is set by controls: 0 for no effect and ±100 for the full control effect.

SMILES | HT1080-NT tox | HT1080 IDH1KD tx | uPA generation | IL-1B inflam inh | TDP1 cell noCPT | DT40 TDP1 CPT
COc1cc2c3cc1Oc1c(OC)c(OC)cc4c1C(Cc1cccc(c1)Oc1ccc(c(O)c1)CC3N(C)CC2)N(C)CC4 (stereo not given) | nt | nt | nt | nt | 0% | 2%
CS(=O)(=O)c1ccc(C2=C(CNC(=O)c3cccnc3)[C@H]3CC[C@@H](C2)N3Cc2ccccc2)cc1 | 1% | 0% | nt | 8 | -18% | -2%
CC(NC(=O)CNC(=S)N(Cc1ccccc1)Cc1cccnc1)c1ccccc1 (stereo not given) | -1% | 0% | -4% | -12 | ? | ?
C/C(=N\Nc1ccccc1)c1c(O)[nH]c(=O)[nH]c1=O | ? | 4.1µM* | -4% | 38 | 2% | 4%
Cc1ccc(S(=O)(=O)CC(C)(O)C(=O)Nc2cccc(C(F)(F)F)c2)cc1 (stereo not given) | 2% | ? | nt | -2 | -2% | -7%
CN(C)CCN=Cc1c(O)n(CCC2=CCCCC2)c(=O)[nH]c1=O | 16% | -6% | nt | -18 | 14% | -3%
CC1CCOC(=O)C=CC=CC(=O)OC2CC3OC4C5OC5(C)C(O)CC4(COC(=O)C1O)C2(C)C31CO1 (stereo not given) | ? | nt | -13% | -104* | 0.15µM* | 0.15µM*
Cc1noc(C)c1COc1ccccc1C(=O)N1CCN(S(=O)(=O)c2ccccc2Br)CC1 | -13% | 0% | ? | 27 | 21µM* | 16µM*
O=C1NC(=O)C(CCc2ccncc2)(Cc2cccc(Cl)c2Cl)C(=O)N1c1ccc(Br)cc1 (stereo not given) | 16µM* | 8.2µM* | -8% | 26 | 5.8µM* | 4.6µM*
C=CCN1C(=O)/C(=C\c2ccc(N3CCOCC3)o2)C(=O)NC1=S | -2% | -1% | -3% | 7 | -27% | 1%
COC(=O)C1=C(c2cccc(OCc3ccccc3)c2)C[C@@H]2CC[C@H]1N2C(=O)NCCc1ccc(F)cc1 | -19% | -17% | ? | ? | 16µM* | ?
C=CCOC(=O)C1C(C(=O)O)C2(Cl)C(Cl)=C(Cl)C1(Cl)C2(Cl)Cl (stereo not given) | -1% | -21% | -4% | -5 | -11% | ?
C/C(=N\Nc1ccccc1)c1c(O)n(Cc2ccccc2)c(=O)[nH]c1=O | ? | ? | -1% | -4 | ? | 15µM*
CS(=O)(=O)CCN1CC2CCCC(C2)C1 | 6% | 17% | 0% | -8 | -4% | 9%
c1cc2c3c(cccc3c1)CC2 | nt | nt | nt | nt | -24% | -5%
CCC1CN2CCc3cc(OC)c(OC)cc3C2CC1CC1NCCc2c1[nH]c1ccc(O)cc21 (stereo not given) | 0.41µM* | 0.18µM* | -14% | -101* | 0.082µM* | 0.15µM*
O=C1NC(=O)C2(CCCc3ccc(N(CCCl)CCCl)cc32)N1 (stereo not given) | ? | ? | -13% | -6 | 0.18µM* | 0.41µM*
CC(C)c1ccc2nc3sc(C(=O)N4CCc5ccccc5C4)c(N)c3cc2c1 | ? | ? | -3% | -12 | ? | ?
Cc1cc(OCC(=O)O)c2c3c(c(=O)oc2c1)CCCC3 | -1% | -7% | 2% | 18 | -7% | 5%
C/C(=N/Nc1ccnc2cc(Cl)ccc12)c1ccc(N)cc1 | ? | ? | ? | -10 | 18µM* | 23µM*
CC(=O)NC1=C(N2CC2C)C(=O)C(NC(C)=O)=C(N2CC2C)C1=O (stereo not given) | -1% | -14% | -7% | 2 | 4.6µM* | 1.8µM*
CCCNC(=O)c1ccc2c(=O)c(O)c(-c3ccsc3)[nH]c2c1 | -24% | -25% | ? | 97 | 18µM* | ?
CC(C)CCn1c(N)c(C(=O)NCc2cccs2)c2nc3ccccc3nc21 | 10% | 2% | nt | ? | ? | ?
CCN(C[C@H]1N[C@@](CC)(C(=O)OC)[C@H]2C(=O)N(Cc3ccccc3)C(=O)[C@@H]12)C(=O)Nc1ccc(Cl)cc1 | 0% | -23% | -7% | -23 | 21µM* | ?
CC1CCC2[C@@H](C)C(=O)OC3O[C@]4(C)CCC1C32OO4 (stereo not given in full) | 0% | -7% | -15% | -10 | 7.3µM* | ?
SMILES | HT1080-NT tox | HT1080 IDH1KD tx | uPA generation | IL-1B inflam inh | TDP1 cell noCPT | DT40 TDP1 CPT
CCN(CC)C(=O)Cn1cc(/C=C2\C(=O)NC(=O)N(c3ccccc3F)C2=O)c2ccccc21 | ? | ? | -9% | -94* | ? | ?
Nc1c2c(nc3sc4c(c13)CCCC4)CCCC2 | ? | ? | -9% | -88* | ? | ?
CCC1(C)CC(=O)NC(=O)C1 | nt | nt | nt | nt | 4%[21.1 µM] | 0%[21.1 µM]
O=C(N/N=C\C1C(=O)NC(=S)N(c2ccccc2)C1=O)c1ccc(O)cc1 (stereo not given) | 8% | 21% | -1% | 11 | 9% | 11%
COc1ccc(CCNCc2cc(OC)cc(OC)c2)cc1 | -10% | -8% | nt | -51* | ? | ?
COCCNC(=O)c1c(N)n(CCC(C)C)c2nc3ccccc3nc12 | -3% | -2% | 8% | -116* | 18µM* | 12µM*
c1ccc(CN2CCC(Nc3nc(-c4cccs4)nc4ccccc34)CC2)cc1 | ? | ? | ? | -64* | 18µM* | 8.2µM*
O=C(Nc1ccc2c(c1)OCCO2)c1cccn(Cc2cccc(F)c2)c1=O | nt | nt | nt | nt | 23µM* | 21µM*
CCOC(=O)[C@]12Cc3ccc(C)cc3[C@H]1N(C1CCCCC1)C(=O)c1cc(OC)ccc12 | 4.1µM* | 3.3µM* | nt | -116* | 2.9µM* | 2.9µM*
O=C1CN=C(c2ccccc2)c2cc(Cl)ccc2N1Cc1ccc(Cl)cc1 | nt | nt | nt | nt | 15µM* | ?
CC[C@@H](CO)NC(=O)[C@H]1C=C2c3cccc4[nH]cc(c34)C[C@H]2N(C)C1 | nt | nt | nt | nt | -19% | 5%
CC(C)NC(=O)N1CC[C@@]2(CCCNC2)C1 | nt | nt | nt | nt | 0% | 0%
c1ccc(C(c2ccccc2)c2ccncc2)cc1 | -9% | 0% | 2% | -27 | 21µM* | ?

Assay outcomes: PubChem BioAssay, National Center for Advancing Translational Sciences (NCATS)
